Data on 23 molecules can be found in PubChem BioAssay (NCATS).

Results filed as inconclusive are left out. The source made the active and inactive calls. Calls follow the shape of the dose curve; as a rule, active = well fitted inhibition curve with a large enough effect; inconclusive = small, poorly fitted or top-dose-only effect; inactive = flat fitted curve, though single readings scatter. Numbered stars: 1 amine (or outer) side, 2 acyl side, 3 side chain; on linkers, the order of the positions; unused ones are H or OH. Bridge positions count the residues as written; N and C are the ends. Square brackets hold non-standard residues; d marks the D form. Peptide text beside a SMILES is read from it. I, II: the chains in the order shown. Actinocin(9to1) = Cc1c2oc3c(C)ccc(C(=O)[*:1])c3nc-2c(C(=O)[*:2])c(N)c1=O; NMeV = CN[C@H](C(=O)O)C(C)C; Sar = CNCC(=O)O

Holding throughout (experiment): qHTS profiling for inhibitors of Plasmodium falciparum proliferation (AID 504749); also: nearly all actives have a fitted effect of over 60% in size
What all share (conditions): P. falciparum in erythrocytes, SYBR Green DNA, 72 h; series mostly up to 28.7 µM
On the technique in general: In qHTS, concentration-response curves come from the screen itself.

In one test the test system is C2A. A digest of the protocol: (§1)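 Infected RBCs, 0.3% parasitemia/2.5% Hct final; cpd 72 h, 37 C, 5% CO2; lysis buffer with saponin/triton/SYBR Green I, o/n RT dark; FI 485/535; norm. to artemisinin (0.29 uM) and DMSO.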
The test system of a further test is CP185. A digest of the protocol: as §1
A further test relates to CP191. A digest of the protocol:
as §1

In another test the test system is CP192. A digest of the protocol:
as §1

Another test relates to CP194. A digest of the protocol: as §1
A further test has as its system CP201. A digest of the protocol:
as §1

Another test deals with CP203. A digest of the protocol:
as §1

Another test relates to CP211. A digest of the protocol: as §1
A further test deals with CP215. A digest of the protocol: as §1
The next test concerns CP217. A digest of the protocol:
as §1
Potency is read from the fitted curve at half-maximal effect.

In the case of `C[C@]12CCC(=O)C=C1CC[C@H]1[C@@H]3CC[C@](O)(C(=O)CO)[C@@]3(C)C[C@H](O)[C@@]12F`, the Potency entry in the test on C2A, with CP185, with CP191, in the test on CP192, in the test on CP194 and with CP201 was “inactive” each time. The Potency entry with CP203, in the test with CP211, with CP215 and in the test with CP217 was “inactive” each time.
For the molecule `CC(=O)Oc1ccc(C(c2ccc(OC(C)=O)cc2)c2ccccn2)cc1`, the Potency result with C2A, with CP185, with CP191, in the test on CP192, with CP194 and with CP201 was “inactive” each time. Moreover, the Potency entry in the test with CP203, in the test on CP211, in the test on CP215 and with CP217 was “inactive” throughout.
On to `CC(=O)Nc1c(I)cc(I)c(C(=O)O)c1I`, for which the Potency entry in the test with C2A, with CP185, in the test on CP191, with CP192, with CP194 and in the test with CP201 was “inactive” each time. Moreover, the Potency entry in the test on CP203, with CP211, with CP215 and in the test on CP217 was “inactive” in each case.
Regarding `CC(O)C(=O)O` (centres undefined), the Potency result with C2A, in the test on CP185, in the test on CP191, in the test on CP192, with CP194 and in the test on CP201 was “inactive” in each case. Also, the Potency result with CP203, in the test on CP211 and in the test on CP217 was “inactive” each time.
For the molecule `O=C(Nc1ccc(Cl)c(Cl)c1)C1CC1`, the Potency entry in the test with C2A, in the test on CP185, in the test on CP191, with CP192, in the test on CP194 and in the test on CP201 was “inactive” throughout. Besides, the Potency entry in the test with CP211, in the test on CP215 and in the test on CP217 was “inactive” throughout.
For the molecule `CC(=O)OCC(=O)NCCCOc1cccc(CN2CCCCC2)c1`, the Potency result in the test on C2A, in the test with CP185, with CP191, in the test with CP192, in the test on CP194 and in the test on CP201 was “inactive” throughout. Also, the Potency entry in the test on CP203, in the test on CP215 and in the test with CP217 was “inactive” each time.
Regarding `CCOC(=O)OC(C)OC1=C(C(=O)Nc2ccccn2)N(C)S(=O)(=O)c2ccccc21` (centres undefined), the Potency result with C2A, in the test with CP185, in the test with CP191, in the test with CP192, in the test with CP194 and in the test with CP201 was “inactive” throughout. In addition, the Potency result in the test on CP211, in the test with CP215 and in the test on CP217 was “inactive” throughout.
For `N[C@@H](Cc1cnc[nH]1)C(=O)O`, the Potency result in the test with C2A, with CP185, in the test with CP191, in the test on CP192, in the test with CP194 and with CP201 was “inactive” each time. The Potency entry in the test on CP211, in the test with CP215 and in the test on CP217 was “inactive” throughout.
For the molecule `C[C@H]1[C@H](NC(=O)/C(=N/OC(C)(C)C(=O)O)c2csc(N)n2)C(=O)N1S(=O)(=O)O` (stereo in doubt), the Potency entry with C2A, in the test with CP185, in the test on CP191, with CP192, with CP194 and in the test on CP201 was “inactive” in each case. The Potency result in the test on CP211, with CP215 and with CP217 was “inactive” in each case.
For `Nc1ccc(C(=O)Nc2ccccc2N)cc1`, the Potency entry in the test on C2A, in the test with CP185, with CP191, in the test with CP192, with CP194 and with CP201 was “inactive” throughout. In addition, the Potency result with CP211, in the test with CP215 and with CP217 was “inactive” in each case.
Turning to `NC(=NCCCCCCN=C(N)/N=C(\N)Nc1ccc(Cl)cc1)/N=C(\N)Nc1ccc(Cl)cc1`, the Potency is 2240 nM (active) in the test on C2A; 1780 nM (active) with CP185; 1120 nM (active) in the test with CP191; 1690 nM (active) in the test with CP192; 1510 nM (active) in the test with CP194; 3790 nM (active) in the test on CP201. Moreover, the values for the Potency in the test with CP211, in the test with CP215 and in the test with CP217 were 1510 nM (active), 1900 nM (active) and 2000 nM (active), respectively.
Consider `COc1cccc2c1C(=O)c1c(O)c3c(c(O)c1C2=O)C[C@@](O)(C(C)=O)C[C@@H]3O[C@H]1C[C@H](N)[C@H](O)[C@H](C)O1`, for which the Potency in the test with C2A is 3160 nM (active); in the test with CP185, 4470 nM (active); in the test with CP191, 3160 nM (active); with CP192 it was 6010 nM (active); in the test on CP194 it was 7570 nM (active); in the test with CP201, 9530 nM (active). Besides, the results for the Potency with CP211, in the test on CP215 and with CP217 were 3790 nM (active), 7570 nM (active) and 1000 nM (active), respectively.
Consider `CN1CCC[C@@H]1c1cccnc1`, for which the Potency result in the test with C2A, in the test with CP185, in the test on CP191, in the test on CP192, with CP194 and in the test with CP201 was “inactive” in each case. In addition, the Potency entry in the test on CP211, in the test with CP215 and in the test with CP217 was “inactive” throughout.
`Cc1ncc(CSSCc2cnc(C)c(O)c2CO)c(CO)c1O`: the Potency entry in the test on C2A, in the test with CP185, in the test with CP191, in the test on CP192, in the test with CP194 and in the test with CP201 was “inactive” throughout. Also, the Potency entry in the test with CP211, in the test on CP215 and in the test with CP217 was “inactive” in each case.
In the case of `O=C(OCCOCCO)c1ccccc1Nc1cccc(C(F)(F)F)c1`, the Potency entry in the test with C2A, in the test on CP185, with CP191, in the test on CP192, in the test with CP194 and in the test with CP201 was “inactive” throughout. The Potency entry in the test with CP211, in the test on CP215 and with CP217 was “inactive” each time.
Take `CCCCC(CC)CN=C(N)NC(N)=NCCCCCCN=C(N)NC(N)=NCC(CC)CCCC` (centres undefined): the Potency was 2240 nM (active) in the test with C2A; 1410 nM (active) in the test on CP185; 1000 nM (active) in the test on CP191; 3790 nM (active) in the test on CP192; 1510 nM (active) in the test on CP194; 1690 nM (active) in the test on CP201. Further, the Potency with CP211 was 1510 nM (active); in the test on CP215, 1690 nM (active); with CP217 it was 3160 nM (active).
With `CCCCCCCCCCCCCCCCOP(=O)([O-])OCC[N+](C)(C)C`, the Potency entry in the test with C2A, with CP185, in the test with CP191, in the test on CP192, in the test on CP194 and in the test on CP201 was “inactive” in each case. Also, the Potency result in the test with CP211, in the test on CP215 and in the test on CP217 was “inactive” in each case.
Regarding `Cc1c2oc3c(C)ccc(C(=O)N[C@@H]4C(=O)N[C@H](C(C)C)C(=O)N5CCC[C@H]5C(=O)N(C)CC(=O)N(C)[C@@H](C(C)C)C(=O)O[C@@H]4C)c3nc-2c(C(=O)N[C@@H]2C(=O)N[C@H](C(C)C)C(=O)N3CCC[C@H]3C(=O)N(C)CC(=O)N(C)[C@@H](C(C)C)C(=O)O[C@@H]2C)c(N)c1=O` (I: T[dV]P[Sar][NMeV] / II: T[dV]P[Sar][NMeV]; ester I:1-I:C, II:1-II:C; linker I:N-II:N via Actinocin(9to1)), the Potency in the test with C2A was 5.6 nM (active); in the test with CP185, 4.5 nM (active); in the test on CP191 it was 4.5 nM (active); in the test with CP192, 6 nM (active); in the test with CP194 it was 5.4 nM (active); with CP201 it was 7.6 nM (active). Also, the results for the Potency with CP211, in the test with CP215 and with CP217 were 6 nM (active), 5.4 nM (active) and 7.1 nM (active), respectively.
For the molecule `NCCc1ccn[nH]1`, the Potency entry in the test with C2A, in the test with CP185, in the test with CP191, in the test with CP192, with CP194 and in the test on CP201 was “inactive” in each case. In addition, the Potency result in the test with CP211, in the test with CP215 and in the test with CP217 was “inactive” in each case.
With `CCCCCCCCCCCCCCCCCC(=O)OCC(O)CO` (centres undefined), the Potency result with C2A, with CP185, with CP191, in the test with CP192, with CP194 and with CP201 was “inactive” throughout. In addition, the Potency entry with CP211, in the test with CP215 and with CP217 was “inactive” each time.
With `CCCCCCC[N+](CC)(CC)CCCCc1ccc(Cl)cc1`, the Potency in the test with C2A is 1580 nM (active); in the test on CP185 it was 2000 nM (active); with CP191, 2000 nM (active); in the test with CP192, 2030 nM (active); in the test with CP194, 2280 nM (active); with CP201 it was 2560 nM (active). Besides, the Potency in the test with CP211 was 1440 nM (active); in the test with CP215, 2030 nM (active); in the test on CP217 it was 2820 nM (active).
In the case of `CC1(C)CCC(NC(=O)[C@@H](N)CCC(=O)O)CC1`, the Potency entry in the test with C2A, with CP185, in the test on CP191, in the test on CP192, with CP194 and with CP201 was “inactive” in each case. In addition, the Potency result in the test on CP211, with CP215 and in the test on CP217 was “inactive” throughout.
For `COCc1c(C(C)C)nc(C(C)C)c(/C=C/[C@@H](O)C[C@@H](O)CC(=O)O)c1-c1ccc(F)cc1`, the Potency entry in the test with C2A, with CP185, in the test on CP191, in the test on CP192, in the test with CP194 and in the test with CP201 was “inactive” each time. The Potency result with CP211 and with CP217 was “inactive” throughout.
